In PubChem BioAssay (NCATS):
Unmarked numbers belong to inactive results. Inconclusive results are not listed. Entries that show only a call come without a potency. Activity calls are given as the source filed them. Unless noted, the call rests on the fitted dose curve; in most records, active means well fitted curve in the direction sought with a large enough effect; inconclusive means small, poorly fitted or top-dose-only effect, or another doubt; inactive means no such curve, though single readings can be large; an effect the other way counts as inactive or inconclusive.

Legend:
[1] = target: Lysosomal acid glucosylceramidase (Homo sapiens) (UniProt P04062); assay: Glucocerebrosidase-p2 (AID 348; in the data active means potency below about 10 µM; further: potency means the concentration at half of the fitted maximal effect); details: purified GBA, blue fluorogenic substrate, 40 min
In short: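 Compounds titrated from 0.6 nM upwards against 0.2 nM enzyme in pH 5.9 citric acid/KH2PO4, taurocholate, tween-20; blue fluorogenic substrate 80 uM, 40 min room temperature, stopped and read Ex 365/Em 440 for AC50.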

[2] = AP1 Signaling Pathway (AID 357; active means well fitted curve in either direction with a large enough effect, not every such curve was filed as active;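 further: ME-180 reporter cells stimulated with EGF at its EC50 level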); details: ME-180 AP-1-bla reporter, EGF-induced, beta-lactamase ratio, 5 h; at 7.69 µM (top of the series) unless noted
In short: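 Titration-series screen for positive or negative modulators of EC50 EGF-induced signaling in ME-180 cells carrying an AP-1-driven beta-lactamase reporter. After 5 hours at 37 degrees Celsius, CCF4 460nm/530nm emission ratio gave %Activity; AC50 values derived.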

[3] = NFAT Signaling Pathway (AID 444; active means well fitted curve in either direction with a large enough effect, not every such curve was filed as active;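 further: carbachol stimulus at about its EC50 of 1 µM final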); details: Jurkat NFAT-bla M1, carbachol, beta-lactamase ratio, 5 h; at 7.69 µM (top of the series) unless noted
In short: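 Jurkat cells with NFAT-driven β-lactamase reporter and co-expressed M1 receptor, stimulated with carbachol (final 1 uM, ~EC50), compound titration, 5 h at 37 °C. CCF4 loaded 1 h at RT; 460/530 nm ratio gave %activity and AC50.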

[4] = Stat Signaling Pathway (AID 446; active means well fitted curve in either direction with a large enough effect, not every such curve was filed as active;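 further: ME-180 cervical cancer cells given 40 pM IL-6 alongside compound; SIE-controlled beta-lactamase reporter measured as 460/530 nm FRET emission ratio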); details: ME-180 SIE beta-lactamase reporter, IL-6 stimulated, 5 h; at 7.69 µM (top of the series) unless noted
In short: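 Screening format detects activators and inhibitors alike: ME-180 SIE-bla cells stimulated at 40 pM IL-6 for 5 hrs with compound, then dual-emission beta-lactamase read at 405 nm excitation.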

[5] = target: Glucocorticoid receptor (Homo sapiens) (UniProt P04150); assay: GR-GFP Redistribution (AID 450;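 active means compounds whose dose series gives a full or clear partial fitted curve of increased nuclear translocation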; further: potency means the concentration at half of the fitted maximal effect); details: U2OS GR-GFP nuclear translocation, laser cytometry, 2 h
[6] = target: Glucocorticoid receptor (Homo sapiens) (UniProt P04150); assay: GR-EFC Redistribution (AID 451; calls by dose curve; further: potency means the concentration at half of the fitted maximal effect); details: CHO-K1 GR-EFC translocation, beta-gal luminescence, 2 h
In short: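 CHO-K1 cells expressing nuclear EA and GR-ED fragments of b-gal; compounds titrated up to 46 uM final, 2 h at 37 C. GR nuclear translocation read as complemented b-gal luminescence after 1 h RT detection.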

[7] = target: Mitogen-activated protein kinase 10 (Mus musculus) (UniProt Q61831); assay: JNK3 AlphaScreen Assay (AID 530; active means well fitted curve in either direction with a large enough effect, not every such curve was filed as active;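 further: kinase came from lysate of stimulated human HepG2 cells; signal reports phosphorylation of biotinylated GST-cJun 1-79 at Ser73 with 10 µM ATP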); details: JNK3 lysate, c-Jun phosphorylation; series mostly up to 57.1 µM
In short: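 Pre-activated (IL-1β/TNFα) JNK3 in HepG2 lysates phosphorylates biotin-GST-cJun(1-79), 10 uM ATP; anti-phospho-cJun(Ser73) AlphaScreen read at room temperature, pH 7.6 Tris buffer. Compounds pre-incubated 15 min as titrations.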

[8] = target: Dual specificity protein kinase CLK4 (Homo sapiens) (UniProt Q9HAZ1); assay: qHTS Assay for Inhibitors of CDC-like Kinase 4 (Kinase-Glo Assay) (AID 1770); details: recombinant Clk4, Kinase-Glo ATP depletion luminescence; series mostly up to 66.7 µM; further: nearly all actives have a fitted effect of over 65% in size; further: potency means the concentration at half of the fitted maximal effect
In short: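 Inhibition was judged from remaining ATP, measured by Ultra-Glo luciferase bioluminescence after Clk4 (25 nM) had acted on RS peptide at 1 uM ATP for 4.5 hours, room temperature.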

[9] = target: Dual specificity protein kinase CLK4 (Homo sapiens) (UniProt Q9HAZ1); assay: qHTS Assay for Inhibitors of CDC-like Kinase 4 (ADP-Glo Assay) (AID 1771); details: recombinant CLK4, ADP-Glo luminescence; series mostly up to 80 µM; further: nearly all actives have a fitted effect of over 70% in size; further: potency means the concentration at half of the fitted maximal effect
In short: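 25 nM Clk4 with 100 uM RS repeat peptide and 1 uM ATP (final) in buffer with 2 mM MgCl2, 0.5 mM EGTA, 2.5 mM DTT, 0.01% Triton X-100; 1 h at room temperature; ADP-Glo luminescence for ADP formed.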

[10] = target: Dual specificity protein kinase CLK4 (Homo sapiens) (UniProt Q9HAZ1); assay: qHTS Assay for Inhibitors of CDC-like Kinase 4 (ADP-FP Assay) (AID 1795); details: Transcreener ADP fluorescence polarization; series mostly up to 50 µM; further: nearly all actives have a fitted effect of over 60% in size; further: potency means the concentration at half of the fitted maximal effect;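 on activity change, negative = inhibition: recombinant human CLK4 phosphorylating RS repeat peptide at 1 µM ATP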
In short: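 Inhibition of ADP formation by 6.25 nM Clk4 is measured using 1 uM ATP and 100 uM RS repeat peptide over one hour. Produced ADP displaces a fluorescent tracer from antibody, lowering polarization.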

[11] = Primary qHTS for small molecule stabilizers of the endoplasmic reticulum resident proteome: Secreted ER Calcium Modulated Protein (SERCaMP) assay (AID 1508630); details: SH-SY5Y GLuc-SERCaMP (Gaussia luciferase released on ER calcium loss) secretion, thapsigargin, luminescence; series mostly up to 38.4 µM
In short: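 GLuc-SERCaMP-expressing SH-SY5Y cells, pretreated 16 h with compound, are challenged with thapsigargin to empty ER calcium stores; after 4 h, coelenterazine is added directly to the medium and luminescence is imaged.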

[12] = target: 3',5'-cyclic-AMP phosphodiesterase 4B (Homo sapiens) (UniProt Q07343); assay: qHTS Assay for Inhibitors of PDE-IV (AID 607; active means well fitted activation curve with a large enough effect in the main read-out, with a control signal flat, not every such curve was filed as active); details: HEK293 ACTOne CNG channel cells, membrane potential fluorescence; series mostly up to 22.9 µM
In short: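 The readout is membrane depolarisation from a cAMP-sensing CNG channel, detected with a potential dye at ex 535/em 590. Cells were HEK293-derived (endogenous PDE-IV) at 1000 cells/well, titrated up to 22.9 uM final.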

[13] = target: Ubiquitin carboxyl-terminal hydrolase 1 (Homo sapiens) (UniProt O94782); assay: Inhibitors of USP1/UAF1: Pilot qHTS (AID 504865); details: purified USP1/UAF1, Ub-rhodamine cleavage fluorescence; series mostly up to 54.9 µM;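 further: rhodamine fluorescence freed from ubiquitin-rhodamine substrate followed over time; top concentration of the series differs between compounds; nearly all actives have a fitted effect of over 35% in size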
In short: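 Kinetic fluorescence assay: 1nM USP1/UAF1, 15 min compound preincubation, then 150nM Ub-Rho; 480/540 nm.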

[14] = qHTS Assay for Identification of Small Molecule Agonists for Hypoxia Response Element Signaling Pathway (AID 914; active means well fitted activation curve with a large enough effect in the signal ratio, with a control signal flat, not every such curve was filed as active; the % refers to the signal ratio; further: potency means the concentration at half of the fitted maximal effect); details: ME-180 (cervical carcinoma) HRE-bla reporter, beta-lactamase ratio, CoCl2, 17 h; activation: hits give high values
In short: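 Cells were plated overnight, pin-dosed with compound in a titration series, co-stimulated with EC50 CoCl2 and incubated 17 hours at 37 degrees Celsius. CCF4 substrate was then loaded, and AC50 values came from the 460nm/530nm ratio.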

[15] = target: Cytochrome P450 2C9 (Homo sapiens) (UniProt P11712); assay: qHTS Assay for Inhibitors and Substrates of Cytochrome P450 2C9 (AID 883); details: recombinant CYP2C9, luciferin-H luminescence, 60 min; series mostly up to 57.1 µM; further: nearly all actives have a fitted effect of over 60% in size
In short: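 10nM CYP2C9 + 100uM Luciferin-H (=KM), 25mM KPO4; cpd 10 min 37C; NADPH regen, 60 min 37C; stop/detect with P450 Glo-Buffer 20 min; luminescence. Norm. to 57uM sulphaphenazole as full inhibition.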

[16] = target: Cytochrome P450 3A4 (Homo sapiens) (UniProt P08684); assay: qHTS Assay for Activators of Cytochrome P450 3A4 (AID 885); details: recombinant CYP3A4, Luciferin-PPXE luminescence, 60 min; series mostly up to 57.1 µM; further: nearly all actives have a fitted effect of over 65% in size
In short: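 Steps: enzyme/substrate mix dispensed; compound added, 10 min RT; NADPH regeneration solution added, 60 min RT; luciferin detection buffer stops reaction; 20 min later luminescence measured.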

3',5'-cyclic-AMP phosphodiesterase 4B (Homo sapiens), sequence (Q07343 whole entry, looked up): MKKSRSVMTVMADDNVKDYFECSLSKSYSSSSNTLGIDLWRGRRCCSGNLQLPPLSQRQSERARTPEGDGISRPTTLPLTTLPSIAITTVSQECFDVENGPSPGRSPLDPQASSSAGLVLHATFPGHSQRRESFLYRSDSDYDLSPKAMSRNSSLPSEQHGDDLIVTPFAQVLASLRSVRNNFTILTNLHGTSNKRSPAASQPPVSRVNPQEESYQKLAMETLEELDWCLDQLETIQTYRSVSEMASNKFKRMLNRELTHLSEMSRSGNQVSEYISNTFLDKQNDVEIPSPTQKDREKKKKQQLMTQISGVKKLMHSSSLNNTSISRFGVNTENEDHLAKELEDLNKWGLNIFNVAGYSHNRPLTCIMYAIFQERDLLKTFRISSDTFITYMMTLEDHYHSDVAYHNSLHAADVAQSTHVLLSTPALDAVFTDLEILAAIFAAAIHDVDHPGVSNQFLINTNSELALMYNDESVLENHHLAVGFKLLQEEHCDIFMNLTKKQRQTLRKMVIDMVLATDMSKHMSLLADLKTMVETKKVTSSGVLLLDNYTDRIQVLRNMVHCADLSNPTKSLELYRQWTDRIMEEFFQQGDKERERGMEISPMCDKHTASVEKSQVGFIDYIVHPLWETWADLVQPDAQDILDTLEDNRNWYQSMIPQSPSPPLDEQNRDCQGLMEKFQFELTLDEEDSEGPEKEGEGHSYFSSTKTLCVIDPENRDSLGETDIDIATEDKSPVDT
Ubiquitin carboxyl-terminal hydrolase 1 (Homo sapiens), sequence (O94782 whole entry, looked up): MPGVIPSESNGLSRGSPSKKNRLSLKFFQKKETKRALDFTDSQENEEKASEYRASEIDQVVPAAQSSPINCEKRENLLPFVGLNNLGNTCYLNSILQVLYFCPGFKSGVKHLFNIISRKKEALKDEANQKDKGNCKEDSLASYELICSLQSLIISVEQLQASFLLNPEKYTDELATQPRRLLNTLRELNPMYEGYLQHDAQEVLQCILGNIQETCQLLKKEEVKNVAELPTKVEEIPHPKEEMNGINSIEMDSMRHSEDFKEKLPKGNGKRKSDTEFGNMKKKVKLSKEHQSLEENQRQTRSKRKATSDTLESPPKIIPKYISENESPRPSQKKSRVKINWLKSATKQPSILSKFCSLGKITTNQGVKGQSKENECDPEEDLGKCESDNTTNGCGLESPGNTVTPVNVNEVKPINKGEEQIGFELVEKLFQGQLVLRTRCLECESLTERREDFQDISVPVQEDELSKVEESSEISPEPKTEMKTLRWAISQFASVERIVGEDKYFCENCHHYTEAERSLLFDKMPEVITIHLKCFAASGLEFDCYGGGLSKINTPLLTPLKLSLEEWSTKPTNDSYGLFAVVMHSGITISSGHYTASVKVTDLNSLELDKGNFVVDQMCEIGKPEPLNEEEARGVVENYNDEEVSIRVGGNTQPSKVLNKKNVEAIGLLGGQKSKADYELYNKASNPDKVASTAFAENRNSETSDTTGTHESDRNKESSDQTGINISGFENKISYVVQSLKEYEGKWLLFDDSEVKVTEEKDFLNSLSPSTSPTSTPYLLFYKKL
Dual specificity protein kinase CLK4 (Homo sapiens), sequence (Q9HAZ1 whole entry, looked up): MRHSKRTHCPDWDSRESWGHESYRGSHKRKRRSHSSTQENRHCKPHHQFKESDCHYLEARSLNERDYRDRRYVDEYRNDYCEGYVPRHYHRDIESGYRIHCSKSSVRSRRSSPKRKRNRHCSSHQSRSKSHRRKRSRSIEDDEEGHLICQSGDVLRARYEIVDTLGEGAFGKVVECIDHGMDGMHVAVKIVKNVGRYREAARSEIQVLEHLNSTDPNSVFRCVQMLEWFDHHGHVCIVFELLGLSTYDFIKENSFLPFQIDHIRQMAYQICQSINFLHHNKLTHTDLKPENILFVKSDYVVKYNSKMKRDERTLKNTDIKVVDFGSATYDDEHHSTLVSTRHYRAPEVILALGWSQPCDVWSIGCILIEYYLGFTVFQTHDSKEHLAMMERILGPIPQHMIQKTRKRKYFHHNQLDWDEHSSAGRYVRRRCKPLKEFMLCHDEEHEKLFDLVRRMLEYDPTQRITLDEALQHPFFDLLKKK
Glucocorticoid receptor (Homo sapiens), sequence (P04150 whole entry, looked up, the tested form may be a part): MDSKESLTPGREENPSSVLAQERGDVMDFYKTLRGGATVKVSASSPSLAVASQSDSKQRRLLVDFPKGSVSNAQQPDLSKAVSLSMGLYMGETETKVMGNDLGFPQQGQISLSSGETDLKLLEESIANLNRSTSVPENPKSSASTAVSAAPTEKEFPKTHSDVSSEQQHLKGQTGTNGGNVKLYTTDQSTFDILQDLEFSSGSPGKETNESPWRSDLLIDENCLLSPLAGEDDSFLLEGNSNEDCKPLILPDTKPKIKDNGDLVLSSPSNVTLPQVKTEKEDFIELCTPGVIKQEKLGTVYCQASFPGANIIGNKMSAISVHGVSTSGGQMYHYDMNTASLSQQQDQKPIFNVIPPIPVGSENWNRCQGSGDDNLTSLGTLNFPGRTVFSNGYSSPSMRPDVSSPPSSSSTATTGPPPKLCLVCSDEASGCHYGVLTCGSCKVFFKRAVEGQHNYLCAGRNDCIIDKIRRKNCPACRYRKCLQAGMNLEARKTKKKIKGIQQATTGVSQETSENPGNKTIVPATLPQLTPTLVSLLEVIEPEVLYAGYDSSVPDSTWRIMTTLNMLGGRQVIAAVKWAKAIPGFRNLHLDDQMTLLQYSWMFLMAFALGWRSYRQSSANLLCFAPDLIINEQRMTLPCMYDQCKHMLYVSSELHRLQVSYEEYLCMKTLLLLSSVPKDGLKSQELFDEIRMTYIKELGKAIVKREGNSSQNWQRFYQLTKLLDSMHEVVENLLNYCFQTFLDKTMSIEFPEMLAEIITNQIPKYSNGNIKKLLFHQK
Lysosomal acid glucosylceramidase (Homo sapiens), sequence (P04062 whole entry, looked up): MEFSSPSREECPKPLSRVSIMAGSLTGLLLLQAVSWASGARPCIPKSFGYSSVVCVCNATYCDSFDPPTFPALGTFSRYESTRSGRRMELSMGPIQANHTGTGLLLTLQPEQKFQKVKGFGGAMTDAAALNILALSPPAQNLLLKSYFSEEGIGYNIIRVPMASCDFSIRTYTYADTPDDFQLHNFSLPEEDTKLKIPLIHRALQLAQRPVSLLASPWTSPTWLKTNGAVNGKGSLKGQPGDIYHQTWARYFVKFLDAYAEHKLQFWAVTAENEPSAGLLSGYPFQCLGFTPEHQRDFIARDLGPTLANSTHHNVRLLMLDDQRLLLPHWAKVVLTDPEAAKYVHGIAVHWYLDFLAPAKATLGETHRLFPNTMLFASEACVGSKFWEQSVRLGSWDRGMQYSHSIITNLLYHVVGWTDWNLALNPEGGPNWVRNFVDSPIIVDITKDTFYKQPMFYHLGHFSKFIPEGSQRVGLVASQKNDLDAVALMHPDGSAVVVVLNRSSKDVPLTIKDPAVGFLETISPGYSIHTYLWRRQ
Cytochrome P450 3A4 (Homo sapiens), sequence (P08684 whole entry, looked up): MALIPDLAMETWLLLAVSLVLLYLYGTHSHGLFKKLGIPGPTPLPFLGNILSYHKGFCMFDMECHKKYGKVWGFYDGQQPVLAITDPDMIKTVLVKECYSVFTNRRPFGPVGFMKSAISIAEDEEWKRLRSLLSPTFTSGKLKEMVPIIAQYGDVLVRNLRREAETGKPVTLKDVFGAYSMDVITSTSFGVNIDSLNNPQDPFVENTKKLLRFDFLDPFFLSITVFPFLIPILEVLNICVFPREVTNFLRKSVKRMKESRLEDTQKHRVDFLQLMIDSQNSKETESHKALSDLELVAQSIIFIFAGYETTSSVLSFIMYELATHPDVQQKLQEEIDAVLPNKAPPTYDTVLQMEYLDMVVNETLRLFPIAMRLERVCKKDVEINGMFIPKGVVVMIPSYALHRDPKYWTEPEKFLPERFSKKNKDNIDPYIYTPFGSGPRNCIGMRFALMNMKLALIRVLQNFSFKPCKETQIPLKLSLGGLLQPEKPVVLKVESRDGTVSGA
Cytochrome P450 2C9 (Homo sapiens), sequence (P11712 whole entry, looked up): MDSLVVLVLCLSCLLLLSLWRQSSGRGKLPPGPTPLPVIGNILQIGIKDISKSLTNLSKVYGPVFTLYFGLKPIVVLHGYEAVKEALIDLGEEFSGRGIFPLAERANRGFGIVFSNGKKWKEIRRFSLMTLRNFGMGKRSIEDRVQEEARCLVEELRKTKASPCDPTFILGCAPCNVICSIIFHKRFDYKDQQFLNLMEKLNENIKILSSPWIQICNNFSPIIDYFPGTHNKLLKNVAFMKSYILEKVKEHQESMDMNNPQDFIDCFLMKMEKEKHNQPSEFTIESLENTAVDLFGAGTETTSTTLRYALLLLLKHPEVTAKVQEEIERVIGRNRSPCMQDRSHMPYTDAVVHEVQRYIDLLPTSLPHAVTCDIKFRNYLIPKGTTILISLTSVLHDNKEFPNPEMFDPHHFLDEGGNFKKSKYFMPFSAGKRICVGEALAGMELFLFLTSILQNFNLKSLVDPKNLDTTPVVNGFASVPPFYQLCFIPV

| Structure (SMILES) | Potency [1] | activity change, negative = inhibition [2] | activity change, negative = inhibition [3] | activity, negative = inhibition [4] | Potency [5] | Potency [6] | Potency [7] | Potency [8] | Potency [9] | Potency [10] | outcome [11] | Potency [12] | Potency [13] | Potency [14] | Potency [15] | Potency [16] |
| --- | --- | --- | --- | --- | --- | --- | --- | --- | --- | --- | --- | --- | --- | --- | --- | --- |
| COc1ccccc1CNc1nc(-c2ccccc2OC)nc2ccccc12 | > 11.4 µM | 6.17% | -24.7% | -10.4% | > 46 µM | > 46 µM | inactive | inactive | inactive | inactive | inactive |  |  |  |  |  |
| COc1ccc(-n2c(=O)c(-c3cccs3)nc3cnc(Nc4ccccc4)nc32)cc1 | > 11.4 µM | -7.98% |  | -8.99% | > 9.22 µM | > 46 µM | inactive | inactive | inactive | inactive | inactive | inactive | inactive |  |  |  |
| COc1ncc2nc(-c3ccccc3)c(=O)n(CCC#N)c2n1 | > 11.4 µM | -23.7% | -5.79% | -14.9% | > 9.22 µM | > 46 µM | inactive | inactive | inactive | inactive | inactive | inactive | inactive |  |  |  |
| COc1cccc(Cn2c(=O)c(-c3ccc(Cl)cc3)nc3cncnc32)c1 | > 11.4 µM | -9.78% | -4.86% | -0.792% | > 9.22 µM | > 46 µM | inactive | inactive | inactive | inactive | inactive |  |  |  |  |  |
| COc1ncc2nc(-c3cn(C)c4ccccc34)c(=O)n(CCc3ccccc3)c2n1 | > 11.4 µM | 24.3% | -1.31% |  | > 9.22 µM | > 46 µM |  | inactive | inactive | inactive | inactive |  | inactive | 1 µM (active) |  |  |
| N#Cc1cccc(-c2nc3cnc(N4CCOCC4)nc3n(Cc3ccc(F)cc3)c2=O)c1 | > 11.4 µM | -7.31% | 27.2% | 13.2% | > 9.22 µM | > 46 µM | inactive | inactive | inactive | inactive | inactive | inactive | inactive |  | inactive |  |
| COc1ccc(CNc2nc(-c3ccc(N(C)C)cc3)nc3ccccc23)c(OC)c1 | > 11.4 µM | 5.6% |  | 23.2% | > 46 µM | > 46 µM | inactive | inactive | inactive | inactive | inactive | inactive | inactive |  |  | inactive |
| COc1ccc(Oc2ncc3nc(-c4cccc(C#N)c4)c(=O)n(C)c3n2)cc1 | > 11.4 µM | -0.821% | -9.84% | -2.78% | > 9.22 µM | > 46 µM | inactive | inactive | inactive | inactive | inactive | inactive | inactive |  |  |  |
| COc1ccc(Oc2ncc3nc(-c4ccc(F)cc4)c(=O)n(C4CC4)c3n2)cc1 | > 11.4 µM | 0.828% |  | 14.5% | > 9.22 µM | > 46 µM | inactive | inactive | inactive | inactive | inactive | inactive | inactive |  |  |  |
| c1cncc(-c2nc(-n3ccnc3)c3ccccc3n2)c1 | > 11.4 µM | 14.5% | 8.3% | -3.82% |  | > 46 µM | inactive | 11.2 µM (active) | 11.2 µM (active) | 12.6 µM (active) | inactive | inactive | inactive |  |  |  |
| CCNc1ncc2nc(-c3cc(F)cc(F)c3)c(=O)n(C3CC3)c2n1 | > 11.4 µM | 29.9% | 23.3% | 28.9% | > 9.22 µM |  | inactive | inactive | inactive | inactive | inactive | inactive | inactive |  |  |  |
| CN(C)C(=O)c1ccc(-c2cncnc2N(C)Cc2ccco2)cc1 | > 11.4 µM | -9.99% | -12.8% | 3.83% | > 46 µM | > 46 µM | inactive | inactive | inactive | inactive | inactive | inactive | inactive |  |  |  |
| COCCn1c(=O)c(C)nc2cnc(N3CCOCC3)nc21 | > 11.4 µM | -1.95% | -1.73% | -12.9% | > 9.22 µM | > 46 µM | inactive | inactive | inactive | inactive | inactive | inactive | inactive |  |  |  |
| O=c1c(-c2ccccc2)nc2cnc(Nc3ccccc3)nc2n1C[C@H]1CCCO1 | > 11.4 µM | 1.69% | -14.2% | -4.27% | > 9.22 µM | > 46 µM | inactive | inactive | inactive | inactive | inactive | inactive | inactive |  |  | inactive |
